From PubChem BioAssay (NCATS) come the findings set out here.

The target of assay [1] is Lysosomal acid glucosylceramidase (Homo sapiens) (UniProt P04062). Nature of the assay: Glucocerebrosidase-p2 (AID 348; in the data active means potency below about 10 µM; further: potency means the concentration at half of the fitted maximal effect). Conditions: purified GBA, blue fluorogenic substrate, 40 min. An outline of the steps: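 Normal human glucocerebrosidase (0.2 nM) with blue fluorogenic substrate (80 uM final) in citrate/phosphate pH 5.9 with 10mM sodium taurocholate, 0.01% tween-20; 40 min RT, NaOH/glycine stop; fluorescence Ex 365/Em 440; AC50 from a titration from 0.6 nM upwards.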

Assay [2] is described as follows: AP1 Signaling Pathway (AID 357; active means well fitted curve in either direction with a large enough effect, not every such curve was filed as active;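 further: ME-180 reporter cells stimulated with EGF at its EC50 level; on the % scale 0 is the no-effect control and ±100 the full control effect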). Conditions: ME-180 AP-1-bla reporter, EGF-induced, beta-lactamase ratio, 5 h; at 7.69 µM (top of the series) unless noted. An outline of the steps:
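In this screen, ME-180 cells in Opti-MEM with 0.5% dialyzed FBS received EC50 EGF and compound titrations for 5 h. AP-1 reporter beta-lactamase was detected via CCF4 ratio, giving AC50 for positive and negative modulators.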

Assay [3] deals with Cytochrome P450 1A2 (Homo sapiens) (UniProt P05177). The assay can be described thus: p450-cyp1a2 (AID 410). Further: potency means the concentration at half of the fitted maximal effect.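 On activity change, negative = inhibition: -100% = full effect of reference inhibitor.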 To be noted: recombinant CYP1A2, luciferin-ME demethylation, luminescence; series mostly up to 57 µM. The method in brief: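 20nM CYP1A2, 100uM Luciferin-ME (=Km), 100mM KPO4; cpd 10 min RT; +NADPH regen, 60 min RT; stop/detect 20 min; luminescence. Normalized to furafylline 57 uM = full inhibition.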

A short description of assay [4]: NFAT Signaling Pathway (AID 444; active means well fitted curve in either direction with a large enough effect, not every such curve was filed as active;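 further: carbachol stimulus at about its EC50 of 1 µM final; on the % scale 0 is the no-effect control and ±100 the full control effect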). Conditions: Jurkat NFAT-bla M1, carbachol, beta-lactamase ratio, 5 h; at 7.69 µM (top of the series) unless noted. An outline of the steps: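 Jurkat cells with NFAT-driven β-lactamase reporter and co-expressed M1 receptor, stimulated with carbachol (final 1 uM, ~EC50), compound titration, 5 h at 37 °C. CCF4 loaded 1 h at RT; 460/530 nm ratio gave %activity and AC50.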

For assay [5], the target named is Glucocorticoid receptor (Homo sapiens) (UniProt P04150). The assay can be described thus: GR-EFC Redistribution (AID 451). Further: potency means the concentration at half of the fitted maximal effect. Conditions: CHO-K1 GR-EFC translocation, beta-gal luminescence, 2 h. An outline of the steps: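 CHO-K1 cells expressing nuclear EA and GR-ED fragments of b-gal; compounds titrated up to 46 uM final, 2 h at 37 C. GR nuclear translocation read as complemented b-gal luminescence after 1 h RT detection.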

Assay [6] has as its target Mitogen-activated protein kinase 10 (Mus musculus) (UniProt Q61831). The assay can be described thus: JNK3 AlphaScreen Assay (AID 530; active means well fitted curve in either direction with a large enough effect, not every such curve was filed as active;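 further: kinase came from lysate of stimulated human HepG2 cells; signal reports phosphorylation of biotinylated GST-cJun 1-79 at Ser73 with 10 µM ATP; on the % scale 0 is the no-effect control and ±100 the full control effect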). Conditions: JNK3 lysate, c-Jun phosphorylation; series mostly up to 57.1 µM. An outline of the steps: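 HepG2 lysate (IL-1b/TNFa pre-activated) + biotin-GST-cJun 1-79 + anti-pSer73 cJun; cpd titration, 15 min RT; ATP 10 uM start; Tris pH 7.6, MgCl2, DTT, vanadate; beads in EDTA buffer; AlphaScreen.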

The target of assay [7] is 3',5'-cyclic-AMP phosphodiesterase 4B (Homo sapiens) (UniProt Q07343). The assay can be described thus: qHTS Assay for Inhibitors of PDE-IV (AID 607; active means well fitted activation curve with a large enough effect in the main read-out, with a control signal flat, not every such curve was filed as active; further: % of control where 0% means no effect). To be noted: HEK293 ACTOne CNG channel cells, membrane potential fluorescence; series mostly up to 22.9 µM. An outline of the steps:
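The readout is membrane depolarisation from a cAMP-sensing CNG channel, detected with a potential dye at ex 535/em 590. Cells were HEK293-derived (endogenous PDE-IV) at 1000 cells/well, titrated up to 22.9 uM final.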

The nature of assay [8]: qHTS Assay for Lipid Storage Modulators (AID 1519). To be noted: Drosophila S3 cells, BODIPY lipid droplet/cell ratio, laser cytometry, cells loaded with oleic acid; for activity change, negative = inhibition: at 57.5 µM (top of the series). An outline of the steps: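 Cells seeded at 5,000 per well were treated with compounds over a concentration series and loaded with oleic acid (400 uM, as added). Lipid droplet fluorescence (488 nm excitation, 500-530 nm channel) was read by laser-scanning cytometry and normalized to 20 uM Triacsin C.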

Assay [9] in a line: Primary qHTS for small molecule stabilizers of the endoplasmic reticulum resident proteome: Secreted ER Calcium Modulated Protein (SERCaMP) assay (AID 1508630; active means well fitted curve in the direction sought with a large enough effect; an effect the other way counts as inactive or inconclusive; further: on the % scale 0 is the no-effect control and ±100 the full control effect). To be noted: SH-SY5Y GLuc-SERCaMP (Gaussia luciferase released on ER calcium loss) secretion, thapsigargin, luminescence; series mostly up to 38.4 µM. The method in brief: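 The SH-SY5Y reporter protocol was run at 3 concentrations up to 38.3 uM (primary) or 11 concentrations (follow-up): 16 h compound, 100 nM thapsigargin for 4 h, then extracellular luciferase luminescence.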

The nature of assay [10]: Stat Signaling Pathway (AID 446; active means well fitted curve in either direction with a large enough effect, not every such curve was filed as active). To be noted: ME-180 (cervical carcinoma) SIE beta-lactamase reporter, IL-6 stimulated, 5 h; at 7.69 µM (top of the series) unless noted. The method in brief: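 Emission at 460 and 530 nm (excitation 405 nm) reports SIE-controlled beta-lactamase in ME-180 cells. Cells received compound with 40 pM IL-6 for 5 hrs at 37 C; data scaled between 300 pM IL-6 and 125 nM JAK-inhibitor controls.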

Assay [11] concerns the target Cytochrome P450 3A4 (Homo sapiens) (UniProt P08684). Nature of the assay: qHTS Assay for Activators of Cytochrome P450 3A4 (AID 885; active means well fitted curve in the direction sought with a large enough effect; an effect the other way counts as inactive or inconclusive; further: nearly all actives have a fitted effect of over 65% in size; further: potency means the concentration at half of the fitted maximal effect). Conditions: recombinant CYP3A4, Luciferin-PPXE luminescence, 60 min; series mostly up to 57.1 µM. The method in brief:
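Activators are scored by enhanced luminescence from CYP3A4 conversion of luciferin-PPXE (25uM, equal to KM) to luciferin, after 60 min at RT with an NADPH-regenerating system.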

For assay [12], the target named is Glucocorticoid receptor (Homo sapiens) (UniProt P04150). The assay can be described thus: GR-GFP Redistribution (AID 450;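 active means compounds whose dose series gives a full or clear partial fitted curve of increased nuclear translocation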; further: potency means the concentration at half of the fitted maximal effect). To be noted: U2OS GR-GFP nuclear translocation, laser cytometry, 2 h.
Assay [13] is described as follows: Confirmation and Secondary Assay for Modulators of Hemoglobin Beta Chain Splicing at IVS2 654 locus (AID 910; active means well fitted curve in the direction sought with a large enough effect; an effect the other way counts as inactive or inconclusive;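 further: HeLa cells stably carrying EGFP split by mutant beta-globin IVS2-654 intron; % of control where 0% means no effect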). Conditions: HeLa EGFP-654 splicing reporter, GFP fluorescence, 48 h; series mostly up to 38.3 µM. The method in brief:
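HeLa cells stably expressing EGFP interrupted by β-globin IVS2-654 intron, seeded overnight in Opti-MEM/2% FCS, then treated 2 days at 37 °C. Restored splicing read as total peak GFP intensity per well by laser scanning cytometry (488 nm excitation, 500–520 nm emission); 500 nM antisense PNA as control.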

Assay [14] is described as follows: Confirmation and Secondary Assay for Modulators of Hemoglobin Beta Chain Splicing at IVS2 705 locus (AID 930; active means well fitted curve in the direction sought with a large enough effect; an effect the other way counts as inactive or inconclusive;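 further: HeLa cells stably expressing the EGFP-705 splicing reporter; GFP fluorescence per well restored by corrected splicing of the IVS2-705 intron in EGFP; % of control where 0% means no effect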). To be noted: HeLa EGFP-705 splicing reporter, GFP fluorescence, 48 h; series mostly up to 38.3 µM. An outline of the steps: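 HeLa IVS2-705 EGFP reporter cells, 500/well, compound 2 d at 37C; correct splicing yields fluorescent EGFP. Control: 500 nM antisense PNA. Read-out: total peak GFP intensity.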

The target of assay [15] is Ubiquitin carboxyl-terminal hydrolase 1 (Homo sapiens) (UniProt O94782). The assay can be described thus: Inhibitors of USP1/UAF1: Pilot qHTS (AID 504865; active means well fitted curve in the direction sought with a large enough effect; an effect the other way counts as inactive or inconclusive;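 further: rhodamine fluorescence freed from ubiquitin-rhodamine substrate followed over time; top concentration of the series differs between compounds; on the % scale 0 is the no-effect control and ±100 the full control effect; nearly all actives have a fitted effect of over 35% in size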). To be noted: purified USP1/UAF1, Ub-rhodamine cleavage fluorescence; series mostly up to 54.9 µM. The method in brief:
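1nM USP1/UAF1 + cpd, 15 min RT; start w/ Ub-Rho 150nM final; kinetic FL 480/540 nm, 6 reads q60 s. Buffer 50mM HEPES pH 7.8, 0.5mM EDTA, 1mM TCEP, 0.01% Tween-20, 0.1 mg/ml BSA.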

[16] abbreviates: measured here: cell count channel max response.
[17] abbreviates: measured here: lipid channel max response.

Inconclusive results are not listed. Active and inactive are the calls of the source. Unless noted, the call rests on the fitted dose curve.

Glucocorticoid receptor (Homo sapiens), sequence (P04150 whole entry, looked up, the tested form may be a part): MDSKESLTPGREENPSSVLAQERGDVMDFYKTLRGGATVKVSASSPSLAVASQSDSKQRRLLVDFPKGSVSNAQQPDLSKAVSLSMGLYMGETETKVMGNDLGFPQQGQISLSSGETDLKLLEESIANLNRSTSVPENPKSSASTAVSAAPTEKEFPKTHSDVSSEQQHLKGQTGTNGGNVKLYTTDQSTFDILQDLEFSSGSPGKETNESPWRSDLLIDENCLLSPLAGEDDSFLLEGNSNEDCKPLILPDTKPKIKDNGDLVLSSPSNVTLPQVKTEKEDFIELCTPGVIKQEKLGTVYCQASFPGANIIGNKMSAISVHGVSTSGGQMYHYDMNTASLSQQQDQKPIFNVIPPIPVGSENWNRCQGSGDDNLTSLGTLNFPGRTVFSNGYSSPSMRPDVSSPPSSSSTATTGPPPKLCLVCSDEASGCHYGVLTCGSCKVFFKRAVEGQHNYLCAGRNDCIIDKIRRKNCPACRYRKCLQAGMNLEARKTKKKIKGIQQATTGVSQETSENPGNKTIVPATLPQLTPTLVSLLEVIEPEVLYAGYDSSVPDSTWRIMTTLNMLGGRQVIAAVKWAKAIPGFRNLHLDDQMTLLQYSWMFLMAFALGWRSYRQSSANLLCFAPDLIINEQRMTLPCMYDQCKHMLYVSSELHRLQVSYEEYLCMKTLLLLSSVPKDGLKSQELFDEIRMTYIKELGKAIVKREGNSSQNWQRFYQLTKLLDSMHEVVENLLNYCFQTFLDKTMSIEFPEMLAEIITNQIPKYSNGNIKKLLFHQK
Cytochrome P450 1A2 (Homo sapiens), sequence (P05177 whole entry, looked up): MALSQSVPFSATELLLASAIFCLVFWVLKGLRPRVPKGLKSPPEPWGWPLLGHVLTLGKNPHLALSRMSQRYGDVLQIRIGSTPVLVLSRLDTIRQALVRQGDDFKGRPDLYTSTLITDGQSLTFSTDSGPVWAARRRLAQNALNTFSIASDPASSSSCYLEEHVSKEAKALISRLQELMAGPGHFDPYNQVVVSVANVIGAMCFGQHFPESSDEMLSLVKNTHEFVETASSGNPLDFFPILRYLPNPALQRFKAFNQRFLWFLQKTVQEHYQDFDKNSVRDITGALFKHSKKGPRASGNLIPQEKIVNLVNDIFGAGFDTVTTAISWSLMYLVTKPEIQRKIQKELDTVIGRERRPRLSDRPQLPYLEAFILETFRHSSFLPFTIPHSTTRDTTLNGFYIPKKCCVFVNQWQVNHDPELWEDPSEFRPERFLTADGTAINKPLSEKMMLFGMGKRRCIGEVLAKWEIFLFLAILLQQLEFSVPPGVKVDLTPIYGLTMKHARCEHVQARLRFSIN
Lysosomal acid glucosylceramidase (Homo sapiens), sequence (P04062 whole entry, looked up): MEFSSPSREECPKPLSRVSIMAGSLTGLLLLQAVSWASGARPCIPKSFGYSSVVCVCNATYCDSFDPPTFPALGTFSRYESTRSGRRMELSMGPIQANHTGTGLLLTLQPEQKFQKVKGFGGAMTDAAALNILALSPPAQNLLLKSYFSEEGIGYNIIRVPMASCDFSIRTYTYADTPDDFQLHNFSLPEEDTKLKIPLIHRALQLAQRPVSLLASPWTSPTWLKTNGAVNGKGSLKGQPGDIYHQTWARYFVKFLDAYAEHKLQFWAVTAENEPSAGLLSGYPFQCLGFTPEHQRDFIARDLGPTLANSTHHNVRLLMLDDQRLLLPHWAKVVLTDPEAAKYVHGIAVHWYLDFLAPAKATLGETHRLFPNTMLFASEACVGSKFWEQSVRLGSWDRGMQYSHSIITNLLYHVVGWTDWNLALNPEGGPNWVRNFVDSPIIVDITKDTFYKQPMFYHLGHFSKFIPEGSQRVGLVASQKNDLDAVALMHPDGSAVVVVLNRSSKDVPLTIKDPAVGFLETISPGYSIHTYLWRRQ
3',5'-cyclic-AMP phosphodiesterase 4B (Homo sapiens), sequence (Q07343 whole entry, looked up): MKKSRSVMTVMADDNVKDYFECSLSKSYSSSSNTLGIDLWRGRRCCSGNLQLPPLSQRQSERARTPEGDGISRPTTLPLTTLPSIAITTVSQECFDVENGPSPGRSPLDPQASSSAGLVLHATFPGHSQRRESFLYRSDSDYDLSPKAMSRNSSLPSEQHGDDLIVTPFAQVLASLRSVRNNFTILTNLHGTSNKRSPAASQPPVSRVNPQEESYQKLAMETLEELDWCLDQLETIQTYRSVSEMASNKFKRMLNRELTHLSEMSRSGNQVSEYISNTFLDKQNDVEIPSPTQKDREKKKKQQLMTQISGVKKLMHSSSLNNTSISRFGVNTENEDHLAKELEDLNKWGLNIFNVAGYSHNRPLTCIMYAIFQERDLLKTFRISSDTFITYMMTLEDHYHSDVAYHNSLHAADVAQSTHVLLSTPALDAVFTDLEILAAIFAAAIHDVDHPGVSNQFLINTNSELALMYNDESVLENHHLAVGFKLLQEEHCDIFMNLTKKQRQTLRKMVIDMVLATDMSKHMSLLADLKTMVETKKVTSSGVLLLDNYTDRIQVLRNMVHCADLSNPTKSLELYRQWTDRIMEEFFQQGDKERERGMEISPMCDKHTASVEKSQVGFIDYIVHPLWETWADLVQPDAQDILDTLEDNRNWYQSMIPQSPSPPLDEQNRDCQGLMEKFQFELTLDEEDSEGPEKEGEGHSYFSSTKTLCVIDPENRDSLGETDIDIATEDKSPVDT
Cytochrome P450 3A4 (Homo sapiens), sequence (P08684 whole entry, looked up): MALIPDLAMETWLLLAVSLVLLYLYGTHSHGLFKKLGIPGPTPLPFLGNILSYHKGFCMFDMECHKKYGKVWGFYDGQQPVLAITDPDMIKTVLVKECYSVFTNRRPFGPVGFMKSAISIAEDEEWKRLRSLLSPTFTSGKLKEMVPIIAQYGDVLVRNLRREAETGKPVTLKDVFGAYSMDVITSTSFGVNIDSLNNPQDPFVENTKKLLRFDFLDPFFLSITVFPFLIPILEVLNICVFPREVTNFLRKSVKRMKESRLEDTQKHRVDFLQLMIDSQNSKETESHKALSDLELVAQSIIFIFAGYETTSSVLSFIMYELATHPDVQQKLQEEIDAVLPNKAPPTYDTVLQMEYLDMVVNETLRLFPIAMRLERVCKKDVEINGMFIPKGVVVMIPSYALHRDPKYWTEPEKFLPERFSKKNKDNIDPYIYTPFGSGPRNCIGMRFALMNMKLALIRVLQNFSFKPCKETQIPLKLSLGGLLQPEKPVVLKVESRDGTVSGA
Ubiquitin carboxyl-terminal hydrolase 1 (Homo sapiens), sequence (O94782 whole entry, looked up): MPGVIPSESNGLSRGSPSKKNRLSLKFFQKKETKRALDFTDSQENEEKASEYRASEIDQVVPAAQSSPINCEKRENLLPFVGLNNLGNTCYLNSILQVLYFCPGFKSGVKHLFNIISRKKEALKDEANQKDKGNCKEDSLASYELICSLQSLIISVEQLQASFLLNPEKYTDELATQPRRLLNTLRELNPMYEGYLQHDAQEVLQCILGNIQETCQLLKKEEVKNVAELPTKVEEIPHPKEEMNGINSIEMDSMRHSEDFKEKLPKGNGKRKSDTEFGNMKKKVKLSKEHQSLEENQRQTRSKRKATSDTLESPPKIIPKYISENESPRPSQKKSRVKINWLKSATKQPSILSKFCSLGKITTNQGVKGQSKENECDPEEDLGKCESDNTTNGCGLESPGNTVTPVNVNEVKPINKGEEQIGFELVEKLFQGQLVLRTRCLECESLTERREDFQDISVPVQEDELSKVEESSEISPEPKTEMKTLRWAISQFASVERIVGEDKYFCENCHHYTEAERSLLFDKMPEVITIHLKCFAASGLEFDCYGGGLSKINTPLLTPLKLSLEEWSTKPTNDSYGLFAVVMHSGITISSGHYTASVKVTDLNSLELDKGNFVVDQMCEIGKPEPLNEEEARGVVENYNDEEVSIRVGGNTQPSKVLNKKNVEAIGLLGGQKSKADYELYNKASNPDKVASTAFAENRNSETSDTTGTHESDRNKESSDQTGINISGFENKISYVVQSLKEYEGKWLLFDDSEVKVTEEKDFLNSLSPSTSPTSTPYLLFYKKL

On to `CS(=O)(=O)N1CCC2(CCCN(C(=O)Nc3ccccc3)C2)CC1`, for which the Potency in [1] is > 11.4 µM (inactive); in [3], 15.8 µM (active); in assay [5], > 46 µM (inactive). Also, the activity change, negative = inhibition in assay [2] was -5.5% (inactive); in [4] it was 11% (inactive); in assay [8], 1.48% (inactive). In addition, the result in [6] was inactive. Further, the Potency result in assay [7] and in assay [9] was “inactive” throughout. Further, the max response in assay [8] (setting [16]) amounted to 3.7%; in assay [8] (setting [17]), 9.01%.
Turning to `O=C(c1csnn1)N1CCC2(CC1)CN(c1ccccc1)C2`, the Potency in assay [1] is > 11.4 µM (inactive); in assay [5], > 46 µM (inactive). Besides, the activity change, negative = inhibition in assay [2] is -4.3% (inactive); in assay [4], -3.86% (inactive); in assay [8], 4.49% (inactive). Besides, the Potency result in assay [3], in assay [7] and in assay [9] was “inactive” each time. Also, in [6], the outcome was inactive. In addition, the max response came out at 13.3% in assay [8] (setting [16]) and 20.7% in assay [8] (setting [17]).
For the molecule `O=C(Nc1cccc(F)c1)N1CC2(CCN(S(=O)(=O)c3ccccc3)CC2)C1`, the Potency was > 11.4 µM (inactive) in assay [1] and > 46 µM (inactive) in assay [5]. In addition, the activity change, negative = inhibition is -8.31% (inactive) in assay [2] and -4.83% (inactive) in [8]. Further, the Potency result in assay [3], in [7] and in assay [9] was “inactive” each time. In addition, the activity, negative = inhibition in assay [10] was -14.1% (inactive). In addition, the outcome in assay [6] was inactive. Besides, the values for the max response in assay [8] (setting [16]) and in assay [8] (setting [17]) were -8.16% and -11.8%, respectively.
On to `COCC(=O)N1CCC2(CC1)CN(Cc1ccc(C#N)cc1)C2`, for which the values for the Potency in assay [1] and in assay [5] were > 11.4 µM (inactive) and > 46 µM (inactive), respectively. For the same molecule, the activity change, negative = inhibition in assay [2] is 3.59% (inactive); in assay [4] it was -16.7% (inactive); in assay [8] it was -4.37% (inactive). For the same molecule, the Potency result in assay [3], in [7] and in [9] was “inactive” in each case. The molecule was called inactive in assay [6]. Moreover, the max response in assay [8] (setting [16]) turned out to be 8.42%; in assay [8] (setting [17]), 5.18%.
As to `O=C(c1csnn1)N1CCC2(CC1)CN(C(c1ccccc1)c1ccccc1)C2`, the Potency in assay [1] was > 11.4 µM (inactive); in [5] it was > 46 µM (inactive); in [11] it was 10 µM (active). Also, the activity change, negative = inhibition in [2] is 3.92% (inactive); in [8] it was 3.78% (inactive). Besides, the Potency result in assay [3], in assay [7] and in assay [9] was “inactive” throughout. Besides, the activity, negative = inhibition in [10] is -0.642% (inactive). Further, in assay [6], the molecule was called inactive. The max response in [8] (setting [16]) was 18.7%; in [8] (setting [17]), 24.2%.
Take `O=C(Nc1cccc(F)c1)N1CCC2(CCNCC2)CC1`: the Potency in [1] was > 11.4 µM (inactive); in [5], > 46 µM (inactive). Moreover, the activity change, negative = inhibition was -5.25% (inactive) in [2] and 2.6% (inactive) in [8]. Also, the Potency entry in assay [3], in assay [7] and in [9] was “inactive” each time. Further, the activity, negative = inhibition in assay [10] is -4.9% (inactive). The molecule was called inactive in assay [6]. Besides, the max response turned out to be 17.4% in [8] (setting [16]) and 23.2% in assay [8] (setting [17]).
Take `CN(C)c1ccc(-c2nc(N(C)Cc3ccco3)c3ccccc3n2)cc1`: the Potency is 6.72 µM (active) in [1], 0.631 µM (active) in assay [3], > 46 µM (inactive) in [12] and > 46 µM (inactive) in [5]. Moreover, the activity change, negative = inhibition in assay [2] is 25.1% (inactive); in [8], 10.8% (inactive). Further, the activity, negative = inhibition in [10] was 26.1% (inactive). In addition, the call in assay [6], in [13] and in assay [14] was inactive. Besides, the Potency entry in [7], in assay [11], in assay [15] and in [9] was “inactive” throughout. The max response is 0.88% in assay [8] (setting [16]) and 11.3% in assay [8] (setting [17]).
